# Test results reported in PubChem BioAssay (NCATS).
# Records with an inconclusive call do not appear. A call without a number means that no potency is given here. Values without a mark were called inactive. Activity calls are given as the source filed them. Calls follow the shape of the dose curve; as a rule, active = well fitted cell-killing curve with a large enough effect; inconclusive = small, poorly fitted or top-dose-only effect, or effect the other way; inactive = no such curve, though single readings can be large or run the other way.
# How the values were obtained:
# [1] = Viability qHTS for spleen associated tyrosine kinase inhibitor (SYKi) naive MV4-11 cells (AID 1963823); details: MV4-11 AML viability, CellTiter-Glo luminescence, 72 h; series mostly up to 45 µM; also: nearly all actives have a fitted effect of over 40% in size
# Summary of the method: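 SYKi-naive MV4-11 AML cells, 500 per well, were exposed to library compounds for 72 hr at 37 C, 5% CO2. Viability was then read by CellTiter-Glo luminescence after 10 min at room temperature.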
# [2] = Viability qHTS for spleen associated tyrosine kinase inhibitor (SYKi) drug resistant MV4-11 cells (AID 1963824); details: SYKi-resistant MV4-11 viability, CellTiter-Glo, 72 h; series mostly up to 45 µM; also: nearly all actives have a fitted effect of over 35% in size
# Summary of the method: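 SYK-inhibitor-resistant MV4-11 AML cells were seeded at 500 per well onto compound and cultured 72 hours (37 °C, 5% CO2). CellTiter-Glo was then added, and after 10 min at room temperature, luminescence gave viability.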
# Potency is read from the fitted curve at half-maximal effect.
Compound,Potency [1],Potency [2],viability (% of control) [1],"viability, % of control [2]"
CC(C)=C[C@@H]1[C@H](CO[C@@H]2O[C@H](CO)[C@@H](O)[C@H](O)[C@H]2O)C1(C)C,7.18 µM (active),4.53 µM (active),–,–
CC/C=C\CC1C(=O)C=CC1(CCCCC1CCC(=O)O1)OC(C)=O (stereo not given),12.8 µM (active),7.18 µM (active),–,–
CC(C)C1NC(=O)CNC(=O)C2CCCN2C(=O)C(Cc2c[nH]c3ccccc23)NC(=O)CNC(=O)C(Cc2ccc(O)cc2)NC(=O)CNC1=O (stereo not given),inactive,inactive,–,–
O=C1Nc2ccc(O)cc2O[C@H]1O[C@@H]1O[C@H](CO)[C@@H](O)[C@H](O)[C@H]1O,inactive,inactive,–,–
CC1(C)SC2C(NC(=O)[C@H](NC(=O)N3CCNC3=O)c3ccccc3)C(=O)N2C1C(=O)O (stereo not given in full),inactive,inactive,–,–
Cc1cc(O)cc(O[C@@H]2O[C@H](CO)[C@@H](O)[C@H](O)[C@H]2O)c1,inactive,inactive,–,–
CCC[C@@H]1C[C@@H](C(=O)N[C@@H]([C@H]2O[C@H](SC)[C@H](OP(=O)(O)O)[C@@H](O)[C@H]2O)[C@H](C)Cl)N(C)C1,inactive,inactive,–,–
CCCCCCCCCCCCC/C=C/[C@@H](O)[C@H](CO)N(C)C,–,–,70.8% [at 4.97 µM],82.6% [at 4.97 µM]
CNc1cc2c(Nc3cccc(Br)c3)ncnc2cn1,18.4 µM (active),23.1 µM (active),–,–
CC(C)c1cc(C(=O)N2CC[C@@H](NC(=O)C3CC3)C2)n[nH]1,inactive,inactive,–,–
